Source: PubChem
Shown are actives, neighbours in structure and some others; about 2.4% of the full set was active somewhere.
D2 ag-1 = activates the human D2 dopamine receptor | P14416 | DiscoveRx PathHunter D2 beta-arrestin, luminescence, 90 min; 100% = 57 uM dopamine signal | activation, % (concentration not given with the values) | 360,000 tested, 0.084% active | AID 624465; in the data active means activation above about 40%; inconclusive means between about 15% and that limit
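DiscoveRx PathHunter D2 beta-arrestin cells (2,100/well) attached overnight, then compound-stimulated 90 min at 37 C in HBSS/10 mM HEPES/0.1% Tween-20 buffer; beta-galactosidase complementation read by luminescence after 1 h at ambient temperature. Dopamine 57 uM final (EC100) as control.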
B2AR arrestin = agonists driving beta-arrestin recruitment to human beta2-adrenergic receptor. Potency, µM (highest dose often 46.1 µM), for inactives: at the top dose activation, hits mostly activators. P07550. beta-arrestin recruitment to beta2AR, cell-based reporter. 330,000 tested, 0.02% active. AID 492947;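 further: potency means the concentration at half of the fitted maximal effect; 0% = DMSO controls and full agonism = EC100 isoproterenol or metaproterenol; nearly all actives have a fitted effect of over 65% in size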
D2 PAM-1 = positive allosteric modulators of human D2 dopamine receptor; P14416; HEK293 T-REx D2, calcium flux, EC20 dopamine potentiation; potentiation, % at 10 µM; 340,000 tested, 0.34% active;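 active means potentiation over 3 SD above the plate norm, cut at about 30% in these data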; further: 0% is about no effect
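Tetracycline-induced HEK293 T-REx cells force-coupled to calcium signalling expressed D2; compounds were pin-added after a 10 s baseline, read kinetically 180 s, then an EC20 dopamine challenge followed with a further 180 s calcium read.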
D2 PAM-2 = potentiates the human D2 dopamine receptor allosterically; DiscoveRx D2 beta-arrestin cells, luminescence, 90 min; 100% = 57 uM dopamine signal; potentiation, % (test concentration not listed); 360,000 tested, 0.23% active; in the data active means potentiation above about 50%; inconclusive means mostly about 30% to 49%
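D2 cells co-treated with compound plus 50 nM dopamine (EC20) for 90 min at 37 deg C to detect potentiation. Beta-arrestin recruitment was read as enzyme-fragment luminescence after 1 h at ambient temperature. Full response was set by 57 uM dopamine.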
D2 antag = D2 dopamine receptor (human) antagonism. HEK293 TREx D2 cells, calcium flux, dopamine EC80. inhibition, % at 10 µM. 340,000 tested, 2% active; in the data active means inhibition above about 30%; inactive means below that, where a call was filed; further: 0% is about no effect
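Tetracycline-induced HEK293 T-REx cells expressing D2 force-coupled to calcium signalling were dye-loaded, exposed to compound for 180 s, then challenged with an EC80 of dopamine; calcium flux was followed kinetically for a further 180 s.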
D2 ag-2 = D2 dopamine receptor (human) agonism | P14416 | AID 485358 | activation, % at 2 µM | HEK293 T-REx D2 cells, calcium flux agonist mode | 340,000 tested, 0.53% active;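 active means activation over 3 SD above normal in the single-dose calcium agonist read, cut at about 30% in these data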; further: 0% is about no effect
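Tetracycline-induced HEK293 Trex cells with D2 receptor force-coupled to calcium signaling, plated overnight at 30 C and loaded with no-wash calcium dye. Calcium flux read kinetically for 180 s after compound addition; responses flag agonists.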
D3 arrestin ag = confirmation of human D3 dopamine receptor agonists, beta-arrestin | shares compounds with D2 ag-2 | DiscoveRx D3 beta-arrestin cells, luminescence, 90 min | Potency, µM (titrated, usually from 76.9 µM), inactives show at the top dose activation, usual class: activators | 2,300 tested, 4% active;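 further: potency means the concentration at half of the fitted maximal effect; 100% = dopamine control response; nearly all actives have a fitted effect of over 70% in size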
Target sequence (P35462 whole entry, looked up): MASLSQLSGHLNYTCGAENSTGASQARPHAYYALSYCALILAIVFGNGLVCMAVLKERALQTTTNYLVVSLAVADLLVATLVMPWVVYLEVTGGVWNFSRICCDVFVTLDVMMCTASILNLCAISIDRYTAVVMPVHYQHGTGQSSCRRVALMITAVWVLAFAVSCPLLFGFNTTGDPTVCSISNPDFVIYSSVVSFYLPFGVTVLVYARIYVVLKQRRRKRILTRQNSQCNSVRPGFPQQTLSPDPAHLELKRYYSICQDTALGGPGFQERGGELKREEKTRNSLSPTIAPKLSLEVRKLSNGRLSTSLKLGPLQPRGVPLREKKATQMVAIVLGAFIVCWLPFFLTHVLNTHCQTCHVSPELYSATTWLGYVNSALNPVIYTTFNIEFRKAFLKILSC
D2 ag-3 = counter-screen for D3 agonists: human D2 dopamine receptor agonism; Potency, µM (doses to about 76.9 µM), inactives show top-dose activation, usual class: activators; shares compounds with D2 ag-2; DiscoveRx PathHunter D2 beta-arrestin, luminescence, 90 min; response scale: percent relative to full dopamine signal; 2,300 tested, 5.9% active; further: potency means the concentration at half of the fitted maximal effect; % of control where 0% means no effect; nearly all actives have a fitted effect of over 70% in size
The depositor's hits bear a star; ? = inconclusive; nt = no result shown. Unless noted, the call rests on the fitted dose curve; in most records, active means well fitted activation curve with a large enough effect; inconclusive means small, poorly fitted or top-dose-only effect; inactive means flat fitted curve, though single readings scatter.

SMILES	D2 ag-1	B2AR arrestin	D2 PAM-1	D2 PAM-2	D2 antag	D2 ag-2	D3 arrestin ag	D2 ag-3
O=S(=O)(c1ccc(F)cc1)N1CCN(CC(O)COCc2cccs2)CC1 (centres undefined)	0.4	0.1%	4.6	23.9	5.7	0.2	nt	nt
COCCN(C(=O)C1=COCCO1)c1c(N)n(CC(C)C)c(=O)[nH]c1=O	6.5	-1.0%	-1.2	-2.6	-0.1	0.5	-4.5%	22.5%
Cc1cc(-c2ccccc2)nc2cc(C(=O)N(Cc3ccccc3)Cc3ccccc3)nn12	-6.3	-1.8%	4.1	-1.0	-21.2	-1.3	nt	nt
COc1cc(C#Cc2c(-c3ccccc3OC)oc3ccccc23)cc(OC)c1	-7.9	0.3%	4.3	-2.4	0.0	2.5	-1.6%	2.2%
O=C(COc1ccccc1[N+](=O)[O-])N(Cc1ccccc1)c1ccccn1	?	0.0%	-30.2	11.0	21.2	52.5*	?	?
COc1ccc(C)cc1NC(=O)NC(C)c1ccc2c(c1)OCO2 (centres undefined)	-2.9	-0.1%	-22.3	-29.8	7.7	65.0*	-5.5%	-5.6%
COc1ccc(OCCCC(=O)NNC(=O)CCN2CCN(c3ccccc3)CC2)cc1	7.1	-0.9%	-23.9	-7.9	70.9*	82.8*	18.7%	15.2%
COc1ccccc1NC(=O)CN1CCN(c2ccccc2)CC1	5.1	0.0%	-29.1	-6.3	39.1*	49.2*	-3.0%	8.8%
c1ccc(N2CCN(CCc3nnc4n3CCCCC4)CC2)cc1	5.1	-0.8%	10.7	-20.1	26.8	32.2*	-1.7%	8.4%
CC(C)c1cccc(-c2ccc3c(c2)S(=O)(=O)c2cccc(C(=O)O)c2C3=O)c1	-4.3	0.2%	-7.3	-13.6	-1.7	-1.3	-1.0%	0.4%
CCOc1ccccc1C(=O)NCC(=O)NCC(c1ccc(OC)cc1)N1CCOCC1 (centres undefined)	-0.1	-0.1%	-3.4	-17.6	15.6	1.1	nt	nt
O=[N+]([O-])c1ccc(N2CCOCC2)cc1NC(c1ccccc1)c1ccccc1	-3.9	-1.6%	2.7	-15.0	28.2	0.6	nt	nt
NC(=O)CN1C(=O)NC2(CCCc3ccccc32)C1=O (centres undefined)	0.5	-0.3%	2.7	-2.4	-4.4	1.2	nt	nt
COc1ccc(Cl)cc1NC(=O)C(C)N1CCN(C/C=C/c2ccccc2)CC1 (centres undefined)	-1.9	-0.1%	-16.0	-33.1	-11.0	11.6	nt	nt
CN(CC1COCCO1)C(=O)c1cc(COc2c(F)cccc2F)on1 (centres undefined)	-4.2	-0.3%	-10.1	-10.3	-6.0	-0.5	nt	nt
O=C(CCSc1ccc(F)cc1)NNC(=O)c1ccccc1Cl	5.4	-0.9%	0.2	-3.5	-18.8	0.4	-3.7%	0.9%
COc1cc(OC)c(NC(=O)c2ccc3c(SCC(=O)O)c4c(nc3c2)CCCC4)cc1Cl	-18.7	-1.0%	1.8	-1.1	-23.5	0.9	nt	nt
CC(O)Cn1nc([N+](=O)[O-])nc1N (centres undefined)	-0.4	-0.1%	7.4	0.1	8.5	1.1	nt	nt
C=C(c1ccc(O)cc1)c1ccc(O)cc1	-1.8	0.4%	8.5	-10.2	-2.0	-0.3	nt	nt
CCCCC/C=C/C1=CC(=O)C[C@H](c2ccc3c(c2)OCO3)C1	-3.2	0.1%	-3.8	-10.1	30.8*	0.5	-5.4%	-0.9%
c1ccc(COc2ccc(CN3CCN(c4ccccn4)CC3)cc2)cc1	46.5*	0.8%	-23.2	17.6	75.5*	77.1*	?	11.2µM*
O=C1CSC(=Nc2ccccc2)N1Cc1ccccc1	2.1	-0.3%	nt	-7.2	nt	nt	-5.3%	-1.1%
Fc1ccccc1N1CCN(CC2CCCCC2)CC1	0.6	-0.5%	-17.9	-2.2	88.8*	14.7	19.2%	22.8%
Cc1cc(C(=O)O[C@H]2[C@H](C)NS(=O)(=O)[C@H]3C[C@@H]4C=C[C@]23O4)cc([N+](=O)[O-])c1	-3.3	-2.9%	0.8	-11.0	-10.8	0.1	nt	nt
COc1ccc2cc(C(=O)/C=C/c3cc(OC)c(O)c(OC)c3)ccc2c1	-3.6	3.2%	3.1	-4.0	16.1	4.1	nt	nt
SMILES	D2 ag-1	B2AR arrestin	D2 PAM-1	D2 PAM-2	D2 antag	D2 ag-2	D3 arrestin ag	D2 ag-3
OCC1(Cc2cccc(C(F)(F)F)c2)CCN(Cc2cc3ccccc3o2)CC1	51.1*	0.1%	-17.3	12.1	21.9	49.0*	?	39.8µM*
Fc1ccccc1N1CCN(Cc2cccnc2)CC1	?	-1.0%	-21.3	1.4	67.7*	73.4*	?	?
COCCN(C(=O)COC(=O)/C=C/c1ccc(SC)cc1)c1c(N)n(Cc2ccccc2)c(=O)[nH]c1=O	2.5	nt	nt	5.5	nt	nt	nt	nt
Cc1ccc(NC2=NC(c3ccco3)n3c(nc(C)cc3=O)N2)c(C)c1 (centres undefined)	nt	-0.3%	5.2	nt	-8.6	0.0	nt	nt
C1=CC2CC1CC2CN1CCN(c2ccccc2)CC1 (centres undefined)	?	-0.1%	-27.9	?	77.2*	75.9*	6.8%	?
CCN(CC)C(=O)c1[nH]cnc1C(=O)Nc1cccc(C)c1	-3.7	-0.1%	-9.9	-19.8	2.6	-0.2	nt	nt
Cc1[nH]nc2c1C1(CCN(Cc3ccccc3)CC1)C(C#N)=C(N)O2	6.2	-0.3%	nt	-7.0	nt	nt	-1.0%	-7.4%
O=C(Cc1ccccc1)NCC(=O)N1CCCCC1	-4.1	0.5%	-11.8	-20.3	19.1	0.5	nt	nt
Cc1[nH]c2ccccc2c(=O)c1CN(C)Cc1ccccc1	-2.0	-0.4%	nt	-36.2	-5.5	0.1	nt	nt
COc1ccccc1NC(=O)CN1CCN(C(=O)c2ccco2)CC1	6.8	-0.3%	nt	-20.9	nt	nt	?	12.9%
Cc1cc(OC(C)C(=O)N2C[C@H]3C[C@@H](C2)c2cccc(=O)n2C3)c2c(C)c(C)c(=O)oc2c1 (some centres undefined)	-3.7	-0.9%	1.6	-6.0	-1.4	41.5*	-6.8%	-4.9%
COc1cccc2c1cc1c(=O)n(CC(=O)N3CCCCCC3)nc(C)n12	13.9	-0.4%	-11.8	7.7	10.7	42.9*	?	?
COc1ccc([N+](=O)[O-])cc1NC(=O)CCN1CCN(c2ccccc2)CC1	47.3*	0.3%	nt	6.1	nt	nt	?	?
